# Inconclusive results are not listed. Unmarked numbers belong to inactive results. Calls come from the whole dose curve; as a rule, active = well fitted inhibition curve with a large enough effect; inconclusive = small, poorly fitted or top-dose-only effect; inactive = no such curve, though single readings can be large or run the other way.
# Experiment: Primary qHTS for inhibitors of La Crosse Virus (LACV) - induced cell death in SH-SY5Y cells (AID 1508616);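 note: top concentration of the series differs between compounds; 0% = infected DMSO wells and 100% = uninfected DMSO wells; higher means more rescue of cells from virus-induced death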
# Details: SH-SY5Y LACV cytopathicity rescue, ATP luminescence, 6 d; series mostly up to 4.29 µM; activity change: at the top concentration
# Description: Assay Provider: Karin Peterson Ph.D.
# National Institute of Allergy and Infection Diseases, National Institute of Health
# La Crosse Virus (LACV) is a California serogroup mosquito-borne arbovirus, family Peribunyaviridae, which is an endemic pathogen in North America and can induce a rare, life-threatening neurological disease in children. LACV was first isolated in the early 1960s, from a summer "rural encephalitis" case in La Crosse, Wisconsin, USA. Since then, LACV encephalitis cases have been found in more than twenty states, with most cases in the Mississippi and Ohio River basins. The life cycle of LACV is maintained between the vector, the eastern tree-hole mosquito Aedes triseriatus, and vertebrate hosts including eastern gray squirrels (Sciurus carolinensis) and chipmunks (Tamiasstriatus grinseus). […] Most LACV infections in humans are asymptomatic or induce mild clinical symptoms of fever, headache, lethargy and vomiting. However, in some cases LACV can cause severe neuroinvasive disease, including encephalitis, meningitis, and meningoencephalitis, requiring hospitalization. To date, there is neither a licensed vaccine nor a Food and Drug Administration (FDA) approved antiviral therapy available to prevent or treat LACV encephalitis. The primary treatment for viral encephalitis is palliative care due to the lack of therapeutics. In the current study, we conducted a screen of 4,096 FDA approved and bioactive small molecules against LACV, by screening for rescue of LACV-induced cell death in SH-SY5Y cells.
# LACV-induced cytopathicity assay
# SEQUENCE No. (1,2, 3, etc.); […] (e.g., Cells, Incubation, Reagent, etc.); VALUE and DESCRIPTION.
# 1. Reagent; 2 uL; Cell solution.
# 3. Compounds; 23nL; Compound library
# 4. Reagent; 12 uL; LACV virus
# 6. Reagent; 24 uL; ATPLite (PerkinElmer)
# 7. Time; 5 min; Room temperature
# 8. Detection; Luminescence; View
# NOTES (numbers refer to sequence above)
# 1. Seed 6000 SH-SY5Y cells (ATCC CRL-2266) in 2 microL/well media (DMEM/F12 10% FBS, 1x L-Glutamine, 1x Pyruvate, 1x NEAA, 1x Pen/Strep) in 384-well assay plates (tissue culture treated, white, solid bottom).
# 2. Incubate at 37 degrees C with 5% CO2 for 24 hr.
# 3. Dispense 23 nL/well compounds in DMSO via pin transfer.
# 4. Dispense 12 microL/well of LACV (LACV/human/1978) in media at 0.01 MOI.
# 5. Incubate at for 6 days at 37C 5% CO2
# 6. Dispense 24 microL/well of ATPLite 1step Luminescence assay system (PerkinElmer).
# 7. Incubate for 5 min at room temperature.
# 8. Read luminescence signal (Viewlux plate reader, PerkinElmer). Data was normalized with DMSO control wells containing LACV as 0%, and DMSO control wells without virus as 100%.
row,Compound,activity change
1,CC(N)CCCC(C)(C)O (stereo not given),-2.98%
2,Cc1c(NC(C)C)c(=O)n(-c2ccccc2)n1C,21.4%
3,COc1ccccc1OC(=O)Oc1ccccc1OC,-14.9%
4,CCCCOC(=O)c1ccc(N)cc1,-5.57%
5,Cc1c(C(=O)NCCO)[n+](=O)c2ccccc2n1[O-],-4.39%
6,CC(C)CCOC(=O)c1ccc(N(C)C)cc1,6.64%
7,O=c1[nH]c(=O)c2ccccc2o1,5.21%
8,CC[N+](CC)(CC(=O)Nc1c(C)cccc1C)Cc1ccccc1,-16.7%
9,CCN[C@H]1CN(CCCOC)S(=O)(=O)c2sc(S(N)(=O)=O)cc21,-3.59%
10,COc1ccccc1Oc1c(NS(=O)(=O)c2ccc(C(C)(C)C)cc2)nc(-c2ncccn2)nc1OCCO,-4.82%
11,CC(=O)OCC(COC(C)=O)OC(C)=O,30.8%
12,CC(C)c1cc2c(cc1S(=O)(=O)O)[C@@]1(C)CCC[C@@](C)(C(=O)O)[C@@H]1CC2,-6.59%
13,C=CCN1C[C@H](C(=O)N(CCCN(C)C)C(=O)NCC)C[C@@H]2c3cccc4[nH]cc(c34)C[C@H]21,13.1%
14,Cc1ccsc1C(=CCCN1CCC[C@@H](C(=O)O)C1)c1sccc1C,-15.5%
15,CC(=O)SC[C@@H](Cc1ccccc1)C(=O)NCC(=O)OCc1ccccc1,40.9%
16,Cc1onc(-c2ccccc2)c1-c1ccc(S(N)(=O)=O)cc1,-0.036%
17,COC(=O)c1ccccc1C(=O)c1ccc(OCCN2CCCCC2)cc1,-0.532%
18,CO[C@@]1(NC(=O)C(C(=O)O)c2ccc(O)cc2)C(=O)N2C(C(=O)O)=C(CSc3nnnn3C)CO[C@@H]21 (stereo not given in full),-11.4%
19,O=C(O)CCCCC1CCSS1 (stereo not given),41%
20,NC(=O)CCCCC1CCSS1 (stereo not given),-2.69%

row,Compound,activity change
1,FC(F)(F)C(Cl)Br (stereo not given),8.85%
2,Cc1ccc2c(c1)c1c3n2CCNC3CCC1 (stereo not given),5.72%
3,Cc1[nH]c(C)c(Cl)c(=O)c1Cl,2.34% [at 1.78 µM]
4,O=C(NCN1CCOCC1)c1cnccn1,0.919%
5,NC(=O)CC[C@@H](N)C(=O)O,7.3%
6,Cc1cccc(Nc2ccccc2C(=O)O)c1C,-3.96%
7,O=C1c2ccccc2S(=O)(=O)N1CCCCN1CCN(c2ncccn2)CC1,4.75%
8,O=C(CCBr)N1CCN(C(=O)CCBr)CC1,-13.7%
9,C[C@@H](N)C(=O)O,-4.91%
10,Nc1c2c(nc3c1CCC3)CCCC2,-19%
11,OC[C@@H](O)[C@@H](O)[C@H](O)[C@H](O)CO,-17.4%
12,CN(C(=O)c1c(O)c2ccccc2n(C)c1=O)c1ccccc1,10.8%
13,CC(=O)Nc1cccc(O)c1,-3.83%
14,O=C(O)Cc1ccc(CCNS(=O)(=O)c2ccc(Cl)cc2)cc1,-3.96%
15,Cc1cc(O)cc(C)c1Cl,34.7%
16,CCc1cccc(CC)c1NC(=O)CN(CC(=O)O)CC(=O)O,-3.33%
17,CCCOC(=O)c1ccc(N)cc1,-15.5%
18,CC(=O)[C@@]1(O)CC[C@H]2[C@@H]3C[C@H](C)C4=CC(=O)C=C[C@]4(C)[C@@]3(F)[C@@H](O)C[C@@]21C,25.3%
19,C[N+](C)(C)CC[N+]1(C)Cc2c(Cl)c(Cl)c(Cl)c(Cl)c2C1,-4.87%
20,Nc1ccc(C(=O)Oc2ccccc2)c(O)c1,7.21%

# From PubChem BioAssay (NCATS)
